PubChem BioAssay (EPA / NIEHS)
Inconclusive results are not listed. The source made the active and inactive calls. How the source made its calls: active means hit-call score of the fitted dose curve at least 0.9, where 1 is the maximum; inconclusive means response in the unintended direction; inactive means score below 0.9.

These molecules were tested on alkyl and aryl transferase (GSTA2), GSTA2 (gene 2939) (assay: CLD_GSTA2_48hr: CellzDirect (CLD) Gene Expression Assay for alkyl and aryl transferase (GSTA2) at 48 hours (AID 2283708)).
Protocol: CLD_48hr is a cell-based, multiplexed-readout assay that uses hepatocyte, a human liver primary cell, with measurements taken at 48 hours after chemical dosing in a 96-well plate.CLD_GSTA2_48hr is one of 16 assay component(s) measured or calculated from the CLD_48hr assay. It is designed to make measurements of mRNA induction, a form of inducible reporter, as detected with chemiluminescence signals by Quantitative Nuclease Protection Assay (qNPA) technology.Data from the assay component CLD_GSTA2_48hr was analyzed at the endpoint, CLD_GSTA2_48hr, in the positive analysis fitting direction relative to DMSO as the negative control and baseline of activity. Using a type of inducible reporter, gain-of-signal activity can be used to understand changes in the reporter gene as they relate to the gene GSTA2. Furthermore, this assay endpoint can be referred to as a primary readout. To generalize the intended target to other relatable targets, this assay endpoint is annotated to the transferase intended target family, where subfamily is alkyl and aryl transferase.
Human hepatocyte cultures were treated daily for two consecutive days with fresh dosing solutions containing appropriate concentrations of the 320 ToxCast chemicals (chemical identities were blinded to CellzDirect and other ToxCast collaborators), vehicle control (0.2% DMSO), and positive control inducers as summarized in Table 1. […] These replicate data, coupled with internal replicates designed within the blinded ToxCast chemical library, provided additional data to evaluate interindividual differences between hepatocyte preparations and their potential impact on chemical profiles.Cell morphology and integrity were evaluated using phase-contrast microscopy as an indicator of hepatocyte cell health (Tyson & Green, 1987). Cultures for each treatment group (i.e., media, vehicle [0.2% DMSO], positive control inducers [multiple concentrations], and the ToxCast chemicals [multiple concentrations]) were observed and cell morphology was assessed relative to vehicle control cultures at each harvest time point (0, 6, 24, or 48 h). […] Images were evaluated at the conclusion of the study to assess changes in cell integrity and account for the effects of chemical exposure on uncharacteristic changes in concentration-dependent gene expression profiles. The results from these determinations of apparent cytotoxicity were annotated (yes/no) alongside the corresponding qNPA data for reference.At the conclusion of each treatment period, hepatocyte cultures (96-well) were washed with 1 volume of HBSS, lysed by addition of 25 ul ArrayPlate lysis buffer (HTG, Tucson, AZ), and 70 ul/well of Denaturation Oil, denatured by incubation at 95C for 10 min, and frozen at approximately -70C until analysis by nuclease protection assay (qNPA) (Roberts et al., 2007). For qNPA analysis, cell lysates were thawed at 50C for approximately 30 min, qNPA probes were added, and samples were incubated at 95C for 10 min to begin the detection process by denaturing the target RNA, dissociating the duplexes and secondary structure hybridization. At the conclusion of the hybridization period, S1 nuclease reagent was added to each sample to digest all nonprotected nucleotides at 50C for 60-90 min. At the conclusion of the S1 nuclease digestions, all reactions were stopped by transfer of all the samples to fresh plates containing stop solution and incubated at 95C for 15 min to deactivate the enzyme, dissociate the mRNA/ DNA probe heterodimers, and hydrolyze the resulting single stranded mRNA, leaving a stoichiometric amount of single-stranded DNA nuclease protection probe, unmodified in sequence, as the only intact oligonucleotide left in the sample. Neutralization solution was subsequently applied to cooled (room temperature) plates, and samples were transferred to ArrayPlates for overnight incubations at 50Cto allow probes to be captured onto programmed locations on the ArrayPlates. […]

Compound	outcome	AC50
CCN(CC)C(=O)C(C)Oc1cccc2ccccc12 (stereo not given)	inactive	–
CC(C)=CC1C(C(=O)OCc2coc(Cc3ccccc3)c2)C1(C)C (stereo not given)	inactive	–
Clc1nc(Cl)nc(Nc2ccccc2Cl)n1	inactive	–
CCSC(=O)N1CCCCCC1	inactive	–
CCCCC(C#N)(Cn1cncn1)c1ccc(Cl)cc1 (stereo not given)	inactive	–
CCCC(=NOCC)C1=C(O)CC(CC(C)SCC)CC1=O (stereo not given)	inactive	–
O=C1C2CC=CCC2C(=O)N1SC(Cl)(Cl)Cl (stereo not given)	inactive	–
CC(C)N1C(=O)N(c2ccccc2)CSC1=NC(C)(C)C	inactive	–
CC(C)N1C(=O)c2ccccc2NS1(=O)=O	inactive	–
O=C(Nc1ccccc1-c1ccc(Cl)cc1)c1cccnc1Cl	inactive	–
Cc1c(COC(=O)[C@@H]2[C@H](/C=C(\Cl)C(F)(F)F)C2(C)C)cccc1-c1ccccc1	inactive	–
COc1cc(Cl)c(OC)cc1Cl	inactive	–
CS(=O)(=O)c1ccc(C(=O)C2C(=O)CCCC2=O)c([N+](=O)[O-])c1	inactive	–
CCNC(=O)NC(=O)C(C#N)=NOC	inactive	–
CNC(=O)N(C)c1nnc(C(C)(C)C)s1	inactive	–
Cn1c(-c2ccccc2)cc(-c2ccccc2)[n+]1C	–	2.83 µM (active)
CC(C)Nc1nc(Cl)nc(NC(C)C)n1	inactive	–
COCC(C)N(C(=O)CCl)c1c(C)csc1C (stereo not given)	–	32.1 µM (active)
Nc1cnn(-c2ccccc2)c(=O)c1Cl	inactive	–
CS(=O)(=O)c1cc(C(F)(F)F)ccc1C(=O)c1cnoc1C1CC1	inactive	–

Compound	outcome	AC50
CO/N=C(/C1=NOCCO1)c1ccccc1Oc1ncnc(Oc2ccccc2Cl)c1F	inactive	–
N#CN=C1SCCN1Cc1ccc(Cl)nc1	inactive	–
N#Cc1c(Cl)cccc1Cl	inactive	–
CN=C=S	inactive	–
COC(=O)NC(=S)Nc1ccccc1NC(=S)NC(=O)OC	inactive	–
CC(C)C1(C)N=C(c2ncccc2C(=O)O)NC1=O (stereo not given)	inactive	–
COP(=O)(OC)O/C(C)=C/C(=O)N(C)C	inactive	–
CC1(C)C(C(=O)OC(C#N)c2cccc(Oc3ccccc3)c2)C1(C)C (stereo not given)	inactive	–
CCCCC(O)(Cn1cncn1)c1ccc(Cl)cc1Cl (stereo not given)	inactive	–
COC(=O)c1c(C(F)F)nc(C(F)(F)F)c(C2=NCCS2)c1CC(C)C	–	20 µM (active)
CCOP(=S)(OCC)Oc1nc(Cl)n(C(C)C)n1	inactive	–
Clc1cccc(C(Cl)(Cl)Cl)n1	inactive	–
CC(C)(C)C(=O)C(Oc1ccc(Cl)cc1)n1cncn1 (stereo not given)	inactive	–
CCCCOCN(C(=O)CCl)c1c(CC)cccc1CC	–	20 µM (active)
O=C(O)c1c(Cl)ccc2cc(Cl)cnc12	inactive	–
OC(c1ccc(Cl)cc1)(c1ccc(Cl)cc1)C(Cl)(Cl)Cl	inactive	–
COc1ccc(-c2ccccc2)cc1NNC(=O)OC(C)C	inactive	–
C=CCOC(=O)C(C)(C)OC(=O)c1cc(-n2c(=O)cc(C(F)(F)F)n(C)c2=O)ccc1Cl	inactive	–
CCOP(=O)(OCC)Oc1nc(Cl)c(Cl)cc1Cl	inactive	–
Cc1ccc(N=CN(C)C=Nc2ccc(C)cc2C)c(C)c1	inactive	–
